Columns and labels:
Test in all cases: log2 ratio of Biotin-Ahx-Ub-VS probe labelling (fragment/DMSO); higher = less target engagement (more negative = stronger competition), active = hit call of the paper (q ≤ 0.05, log2 ratio ≤ -1)
Details in all cases: compound concentration: 200 uM; treatment time: 3 h
[1] = molecular target: T1, ALG13 (UniProt Q9NP73)
T1 sequence (whole entry): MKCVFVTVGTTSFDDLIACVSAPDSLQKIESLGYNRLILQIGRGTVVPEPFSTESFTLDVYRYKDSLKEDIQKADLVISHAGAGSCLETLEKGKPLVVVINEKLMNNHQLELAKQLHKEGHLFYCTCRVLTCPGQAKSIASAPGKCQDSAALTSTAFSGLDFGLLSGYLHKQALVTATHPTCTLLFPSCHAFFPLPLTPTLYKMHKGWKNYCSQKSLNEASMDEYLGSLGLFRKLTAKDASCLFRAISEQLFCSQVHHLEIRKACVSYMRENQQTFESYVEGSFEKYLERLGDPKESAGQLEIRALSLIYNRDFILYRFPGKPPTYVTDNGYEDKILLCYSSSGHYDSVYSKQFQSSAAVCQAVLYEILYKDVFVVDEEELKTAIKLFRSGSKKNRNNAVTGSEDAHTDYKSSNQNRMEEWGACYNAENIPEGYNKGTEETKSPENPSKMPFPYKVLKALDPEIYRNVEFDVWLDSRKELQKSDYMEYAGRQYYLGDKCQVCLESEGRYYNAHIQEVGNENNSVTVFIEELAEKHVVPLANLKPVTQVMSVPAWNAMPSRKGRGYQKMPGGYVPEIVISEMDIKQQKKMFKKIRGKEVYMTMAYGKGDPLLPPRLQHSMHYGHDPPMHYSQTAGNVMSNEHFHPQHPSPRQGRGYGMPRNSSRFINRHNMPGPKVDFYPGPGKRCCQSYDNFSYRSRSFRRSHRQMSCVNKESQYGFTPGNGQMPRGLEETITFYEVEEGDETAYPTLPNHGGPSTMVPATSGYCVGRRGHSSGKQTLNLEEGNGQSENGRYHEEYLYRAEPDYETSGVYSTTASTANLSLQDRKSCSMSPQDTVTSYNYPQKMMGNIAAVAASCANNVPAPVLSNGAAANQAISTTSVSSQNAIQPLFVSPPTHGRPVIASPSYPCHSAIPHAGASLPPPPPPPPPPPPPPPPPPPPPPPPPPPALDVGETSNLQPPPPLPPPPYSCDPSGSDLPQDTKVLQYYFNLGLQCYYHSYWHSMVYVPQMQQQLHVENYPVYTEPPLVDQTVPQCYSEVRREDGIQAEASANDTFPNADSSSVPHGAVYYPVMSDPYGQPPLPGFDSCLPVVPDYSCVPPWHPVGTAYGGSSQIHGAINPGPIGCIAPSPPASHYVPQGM
Method in brief: (§1)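 Using Biotin-Ahx-Ub-VS at 0.5 µM final for 1 h, DUBs were labelled in HEK293T lysate (495 µg per sample) that had first been treated in triplicate with fragment at 200 µM or vehicle for 3 h. NeutrAvidin enrichment, LysC and trypsin digestion and diaPASEF LC-MS/MS followed. Spectronaut label-free quantities were global-median-normalised. Values are average log2 fragment/vehicle ratios by unpaired t-test, using proteins with ≥2 unique peptides.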

[2] = molecular target: ATXN3 (UniProt P54252)
Chain of ATXN3 (P54252 whole entry): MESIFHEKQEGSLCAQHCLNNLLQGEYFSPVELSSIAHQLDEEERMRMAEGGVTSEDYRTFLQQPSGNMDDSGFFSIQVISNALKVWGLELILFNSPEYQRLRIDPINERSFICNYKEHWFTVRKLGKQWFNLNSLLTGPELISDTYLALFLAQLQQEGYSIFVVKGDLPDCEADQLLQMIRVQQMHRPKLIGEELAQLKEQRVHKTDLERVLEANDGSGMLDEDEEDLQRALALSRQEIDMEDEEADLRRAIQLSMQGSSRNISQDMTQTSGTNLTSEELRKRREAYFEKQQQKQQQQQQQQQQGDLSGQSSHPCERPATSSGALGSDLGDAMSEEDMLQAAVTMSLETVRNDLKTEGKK
Method in brief: as §1

[3] = molecular target: T2, BAP1 (UniProt Q92560)
T2 sequence (whole entry): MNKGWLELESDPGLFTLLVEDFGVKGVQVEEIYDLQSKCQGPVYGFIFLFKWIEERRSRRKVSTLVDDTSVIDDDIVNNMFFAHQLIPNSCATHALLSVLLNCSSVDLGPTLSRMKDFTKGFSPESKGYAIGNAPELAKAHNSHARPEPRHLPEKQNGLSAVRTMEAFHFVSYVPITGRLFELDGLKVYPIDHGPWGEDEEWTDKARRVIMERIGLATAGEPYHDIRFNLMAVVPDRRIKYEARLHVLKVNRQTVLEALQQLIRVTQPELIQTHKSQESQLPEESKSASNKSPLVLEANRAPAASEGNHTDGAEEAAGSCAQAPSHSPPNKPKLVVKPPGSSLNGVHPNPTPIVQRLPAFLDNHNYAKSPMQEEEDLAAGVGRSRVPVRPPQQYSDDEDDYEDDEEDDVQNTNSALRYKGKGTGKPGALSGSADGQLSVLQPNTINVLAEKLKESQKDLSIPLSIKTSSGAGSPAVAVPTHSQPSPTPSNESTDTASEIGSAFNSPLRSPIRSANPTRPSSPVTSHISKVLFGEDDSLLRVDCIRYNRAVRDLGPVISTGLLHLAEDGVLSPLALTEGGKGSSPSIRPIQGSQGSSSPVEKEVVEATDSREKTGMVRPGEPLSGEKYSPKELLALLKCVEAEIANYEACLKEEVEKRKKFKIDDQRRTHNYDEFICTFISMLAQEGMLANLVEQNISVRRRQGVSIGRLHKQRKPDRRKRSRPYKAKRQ
Method in brief: as §1

[4] = molecular target: EIF3F (UniProt O00303)
Chain of EIF3F (O00303 whole entry): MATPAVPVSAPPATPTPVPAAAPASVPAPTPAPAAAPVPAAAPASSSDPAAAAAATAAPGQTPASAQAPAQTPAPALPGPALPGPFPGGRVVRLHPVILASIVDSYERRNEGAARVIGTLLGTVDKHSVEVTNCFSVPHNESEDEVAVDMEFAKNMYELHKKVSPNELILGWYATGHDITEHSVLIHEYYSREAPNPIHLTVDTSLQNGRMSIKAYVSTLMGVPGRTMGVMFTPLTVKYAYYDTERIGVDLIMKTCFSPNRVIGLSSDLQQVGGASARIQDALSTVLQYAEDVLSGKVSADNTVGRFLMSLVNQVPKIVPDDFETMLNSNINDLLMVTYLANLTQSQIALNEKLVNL
Method in brief: as §1

[5] = molecular target: EIF3H (UniProt O15372)
Chain of EIF3H (O15372 whole entry): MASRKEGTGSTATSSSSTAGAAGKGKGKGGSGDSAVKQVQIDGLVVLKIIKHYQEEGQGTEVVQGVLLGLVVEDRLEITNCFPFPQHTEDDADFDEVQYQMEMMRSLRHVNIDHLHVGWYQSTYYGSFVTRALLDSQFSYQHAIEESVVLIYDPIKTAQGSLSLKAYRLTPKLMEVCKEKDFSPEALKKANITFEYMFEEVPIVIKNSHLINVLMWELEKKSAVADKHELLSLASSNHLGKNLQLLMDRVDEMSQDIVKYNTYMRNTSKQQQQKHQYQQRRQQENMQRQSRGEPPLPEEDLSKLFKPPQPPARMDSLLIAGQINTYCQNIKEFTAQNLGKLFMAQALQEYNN
Method in brief: as §1

[6] = molecular target: T3, FAM105A (UniProt Q9NUU6)
T3 sequence (whole entry): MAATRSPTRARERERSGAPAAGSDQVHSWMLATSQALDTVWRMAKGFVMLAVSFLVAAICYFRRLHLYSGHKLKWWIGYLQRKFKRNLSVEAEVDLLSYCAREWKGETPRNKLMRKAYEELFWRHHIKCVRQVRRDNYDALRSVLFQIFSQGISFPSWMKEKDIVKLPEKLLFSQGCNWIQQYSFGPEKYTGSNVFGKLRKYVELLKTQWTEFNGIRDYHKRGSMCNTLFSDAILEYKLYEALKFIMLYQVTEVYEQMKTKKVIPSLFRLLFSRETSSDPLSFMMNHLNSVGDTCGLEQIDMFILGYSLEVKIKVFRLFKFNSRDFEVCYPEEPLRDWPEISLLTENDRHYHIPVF
Method in brief: as §1

[7] = molecular target: OTUB1 (UniProt Q96FW1)
Chain of OTUB1 (Q96FW1 whole entry): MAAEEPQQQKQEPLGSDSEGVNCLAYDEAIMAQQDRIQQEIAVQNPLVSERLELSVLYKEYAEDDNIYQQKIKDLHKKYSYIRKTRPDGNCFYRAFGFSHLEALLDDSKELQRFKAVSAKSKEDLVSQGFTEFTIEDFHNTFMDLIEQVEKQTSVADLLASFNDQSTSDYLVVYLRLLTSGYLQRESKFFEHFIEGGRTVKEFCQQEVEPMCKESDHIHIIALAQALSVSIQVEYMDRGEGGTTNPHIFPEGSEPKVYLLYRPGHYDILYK
Method in brief: as §1

[8] = molecular target: T4, OTUD4 (UniProt Q01804)
T4 sequence (whole entry): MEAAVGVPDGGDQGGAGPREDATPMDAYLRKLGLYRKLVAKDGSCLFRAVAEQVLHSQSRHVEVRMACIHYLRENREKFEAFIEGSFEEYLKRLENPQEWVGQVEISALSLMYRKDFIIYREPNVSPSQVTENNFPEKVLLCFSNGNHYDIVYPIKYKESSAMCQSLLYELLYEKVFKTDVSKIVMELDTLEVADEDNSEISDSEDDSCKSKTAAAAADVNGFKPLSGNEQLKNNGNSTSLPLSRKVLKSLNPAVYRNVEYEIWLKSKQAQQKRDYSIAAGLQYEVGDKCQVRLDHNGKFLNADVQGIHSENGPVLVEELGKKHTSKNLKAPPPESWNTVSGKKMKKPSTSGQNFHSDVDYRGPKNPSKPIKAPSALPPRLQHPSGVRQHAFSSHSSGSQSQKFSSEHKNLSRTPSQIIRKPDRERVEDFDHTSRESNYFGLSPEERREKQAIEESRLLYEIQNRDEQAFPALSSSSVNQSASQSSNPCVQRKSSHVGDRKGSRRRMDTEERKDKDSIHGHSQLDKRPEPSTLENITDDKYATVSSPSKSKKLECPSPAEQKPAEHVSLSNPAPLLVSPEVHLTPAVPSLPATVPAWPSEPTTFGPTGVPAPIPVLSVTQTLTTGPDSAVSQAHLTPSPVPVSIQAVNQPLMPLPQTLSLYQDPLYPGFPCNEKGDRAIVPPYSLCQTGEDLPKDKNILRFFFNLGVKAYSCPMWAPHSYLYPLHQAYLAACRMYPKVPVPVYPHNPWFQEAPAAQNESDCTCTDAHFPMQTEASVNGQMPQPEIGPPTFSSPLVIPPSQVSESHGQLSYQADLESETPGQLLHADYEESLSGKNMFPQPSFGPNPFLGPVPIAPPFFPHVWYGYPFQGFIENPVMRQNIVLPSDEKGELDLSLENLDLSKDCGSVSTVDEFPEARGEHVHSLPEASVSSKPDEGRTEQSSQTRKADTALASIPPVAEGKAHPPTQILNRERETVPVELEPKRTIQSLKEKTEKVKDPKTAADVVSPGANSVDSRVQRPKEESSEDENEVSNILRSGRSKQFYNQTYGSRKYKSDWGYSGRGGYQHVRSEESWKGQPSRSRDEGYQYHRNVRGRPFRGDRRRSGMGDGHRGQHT
Method in brief: as §1

[9] = molecular target: T5, OTUD5 (UniProt Q96G74)
T5 sequence (whole entry): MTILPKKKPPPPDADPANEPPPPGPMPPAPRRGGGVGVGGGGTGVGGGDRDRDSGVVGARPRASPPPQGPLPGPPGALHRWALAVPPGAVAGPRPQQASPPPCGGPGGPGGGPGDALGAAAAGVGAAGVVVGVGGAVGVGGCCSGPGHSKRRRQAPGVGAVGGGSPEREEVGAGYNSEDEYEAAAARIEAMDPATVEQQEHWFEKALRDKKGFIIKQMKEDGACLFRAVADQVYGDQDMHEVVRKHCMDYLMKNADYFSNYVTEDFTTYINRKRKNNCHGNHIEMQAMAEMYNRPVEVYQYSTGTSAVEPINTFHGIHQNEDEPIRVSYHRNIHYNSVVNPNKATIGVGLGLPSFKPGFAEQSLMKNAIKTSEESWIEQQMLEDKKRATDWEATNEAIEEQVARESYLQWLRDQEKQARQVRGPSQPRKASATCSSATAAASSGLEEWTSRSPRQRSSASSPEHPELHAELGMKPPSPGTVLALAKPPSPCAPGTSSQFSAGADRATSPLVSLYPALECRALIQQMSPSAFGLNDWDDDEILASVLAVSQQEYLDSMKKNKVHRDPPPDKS
Method in brief: as §1

Measured: log2 ratio of Biotin-Ahx-Ub-VS probe labelling

O=C(CCl)Nc1cc(Cl)ccc1C(=O)O
inactive: [1] -0.0259 | [2] 0.182 | [3] -0.0627 | [4] -0.053 | [5] -0.119 | [6] -0.0511 | [7] 0.108 | [8] 0.038 | [9] -0.156

— the supplement of paper PMC11732987, “Enantioselective OTUD7B fragment discovery through chemoproteomics screening and high-throughput optimisation” (Communications Chemistry, 2025)
